Calls of active or inactive are those of the source. How the source made its calls: active means hit-call score of the fitted dose curve at least 0.9, where 1 is the maximum; inactive means score below 0.9.
Tests used:
Settings in all cases: mRNA level, 48 h; actives raise or lower the signal
[1] = read-out: ABC Transporter (ABCC3), ABCC3 (gene 8714); experiment: LTEA_HepaRG_ABCC3: Life Technologies and Expression Analysis (LTEA) Assay for ABC Transporter (ABCC3) using HepaRG (AID 2283462)
Procedure, shortened: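 Differentiated HepaRG liver cells receive test chemicals at eight concentrations (max 100 uM) for 48 h. Expression of ABCC3 is quantified by qRT-PCR against ACTB, GAPDH and POLR2A, and activity is fitted in both directions against the DMSO control.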

[2] = read-out: ABC Transporter (ABCB11), ABCB11 (gene 8647); experiment: LTEA_HepaRG_ABCB11: Life Technologies and Expression Analysis (LTEA) Assay for ABC Transporter (ABCB11) using HepaRG (AID 2283463)
Procedure, shortened: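 ABCB11 transcript levels are read by Fluidigm TaqMan qRT-PCR after 48 h chemical treatment of human HepaRG cells. Concentrations span 100 uM downward in half-log steps with 0.5% DMSO; gain or loss is fitted against DMSO controls.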

[3] = read-out: ABC Transporter (ABCC2), ABCC2 (gene 1244); experiment: LTEA_HepaRG_ABCC2: Life Technologies and Expression Analysis (LTEA) Assay for ABC Transporter (ABCC2) using HepaRG (AID 2283464)
Procedure, shortened: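 Gene expression of ABCC2 was determined by qRT-PCR in HepaRG cells exposed 48 h to chemicals (highest 100 uM, half-log dilutions). Activity was fitted in both directions relative to 0.5% DMSO vehicle.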

[4] = read-out: Broad substrate specificity ATP-binding cassette transporter ABCG2 (Homo sapiens) (UniProt Q9UNQ0); experiment: LTEA_HepaRG_ABCG2: Life Technologies and Expression Analysis (LTEA) Assay for ABC Transporter (ABCG2) using HepaRG (AID 2283465)
Procedure, shortened: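 Read-out is ABCG2 mRNA induction or loss quantified by qRT-PCR after 48 h chemical treatment of human HepaRG cells, normalized to three housekeeping genes. Concentrations reached 100 uM top in half-log steps; fitting was bidirectional against 0.5% DMSO.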

[5] = read-out: ATP-citrate lyase (ACLY), ACLY (gene 47); experiment: LTEA_HepaRG_ACLY: Life Technologies and Expression Analysis (LTEA) Assay for ATP-citrate lyase (ACLY) using HepaRG (AID 2283466)
Procedure, shortened: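 HepaRG, 48 h exposure, 8-pt half-log dilutions (top 100 uM), 0.5% DMSO. Readout: ACLY mRNA, TaqMan qRT-PCR, housekeeping-normalized (ACTB/GAPDH/POLR2A). Bidirectional curve fit vs DMSO.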

[6] = read-out: Peroxisomal acyl-coenzyme A oxidase 1 (ACOX1) gene, ACOX1 (gene 51); experiment: LTEA_HepaRG_ACOX1: Life Technologies and Expression Analysis (LTEA) Assay for Peroxisomal acyl-coenzyme A oxidase 1 (ACOX1) gene using HepaRG (AID 2283467)
Procedure, shortened: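 Measured by qRT-PCR against three housekeeping genes: ACOX1 transcript change in human HepaRG cells after 48 h dosing. Concentrations ran up to 100 uM in half-log steps. Curves were fitted bidirectionally relative to 0.5% DMSO.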

[7] = read-out: Alkaline Phosphatase, Placental (ALPP) gene, ALPP (gene 250); experiment: LTEA_HepaRG_ALPP: Life Technologies and Expression Analysis (LTEA) Assay for Alkaline Phosphatase, Placental (ALPP) gene using HepaRG (AID 2283468);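 on AC50: differentiated human HepaRG liver cells in serum-free induction medium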
Procedure, shortened: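 Expression of ALPP was quantified by qRT-PCR against three housekeeping genes in human HepaRG cultures treated for 48 h with an eight-point concentration series up to 100 uM. Activity in either direction was fitted relative to 0.5% DMSO.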

[8] = read-out: Bcl-2 (BAD) gene, BAD (gene 572); experiment: LTEA_HepaRG_BAD: Life Technologies and Expression Analysis (LTEA) Assay for Bcl-2 (BAD) gene using HepaRG (AID 2283469)
Procedure, shortened: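 BAD transcript change, measured by qRT-PCR against three housekeeping genes and fitted in both directions relative to 0.5% DMSO, after 48 h chemical treatment of human HepaRG liver cells at concentrations up to 100 uM.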

[9] = read-out: adenosine kinase (ADK) gene, ADK (gene 132); experiment: LTEA_HepaRG_ADK: Life Technologies and Expression Analysis (LTEA) Assay for adenosine kinase (ADK) gene using HepaRG (AID 2283471)
Procedure, shortened: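 Following 48 h exposure of HepaRG cells in 0.5% DMSO (top concentration 100 uM, duplicate wells), ADK mRNA induction or suppression was measured by qRT-PCR, normalised to ACTB/GAPDH/POLR2A, and fitted bidirectionally relative to vehicle.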

[10] = read-out: Alpha-fetoprotein (AFP) gene, AFP (gene 174); experiment: LTEA_HepaRG_AFP: Life Technologies and Expression Analysis (LTEA) Assay for Alpha-fetoprotein (AFP) gene using HepaRG (AID 2283472)
Procedure, shortened: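 HepaRG, single lot; 48 h post-plating -> serum-free induction medium; cpd 8-pt, 100 uM top, half-log, 0.5% DMSO, duplicate, 48 h. RNA -> qRT-PCR AFP, norm ACTB/GAPDH/POLR2A. Bidirectional fit vs DMSO.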

BCL2L11 (gene 10018) = experiment: LTEA_HepaRG_BCL2L11: Life Technologies and Expression Analysis (LTEA) Assay for Bcl-2 (BCL2L11) gene using HepaRG (AID 2283473)
Procedure, shortened: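 Cells were plated, cultured 48 h, switched to serum-free induction medium, then dosed in duplicate for 48 h at eight half-log concentrations up to 100 uM. Lysates underwent RNA isolation and TaqMan qRT-PCR; gain or loss versus DMSO was fitted.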

[11] = read-out: Apoptosis regulator Bcl-2 (Homo sapiens) (UniProt P10415); experiment: LTEA_HepaRG_BCL2: Life Technologies and Expression Analysis (LTEA) Assay for Bcl-2 gene using HepaRG (AID 2283475)
Procedure, shortened: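 HepaRG, plated 48 h then switched to serum-free induction medium; dosed 48 h, 8 conc. (max 100 uM, half-log steps), duplicate, 0.5% DMSO. Lysis in RLT, RNA isolated, TaqMan qRT-PCR for BCL2; ACTB/GAPDH/POLR2A normalisation; bidirectional fit vs DMSO.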

[12] = read-out: Bcl-2 (BID) gene, BID (gene 637); experiment: LTEA_HepaRG_BID: Life Technologies and Expression Analysis (LTEA) Assay for Bcl-2 (BID) gene using HepaRG (AID 2283476)
Procedure, shortened: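 Transcript levels of BID, measured by qRT-PCR and normalized to three housekeeping genes, were fitted bidirectionally against DMSO controls. Cells were HepaRG, dosed 48 h at up to 100 uM.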

Caspase-3 (Homo sapiens) = Caspase-3 (Homo sapiens) (UniProt P42574); experiment: LTEA_HepaRG_CASP3: Life Technologies and Expression Analysis (LTEA) Assay for cysteine-aspartic acid protease (CASP3) using HepaRG (AID 2283477)
Chain of Caspase-3 (Homo sapiens) (P42574 whole entry, looked up): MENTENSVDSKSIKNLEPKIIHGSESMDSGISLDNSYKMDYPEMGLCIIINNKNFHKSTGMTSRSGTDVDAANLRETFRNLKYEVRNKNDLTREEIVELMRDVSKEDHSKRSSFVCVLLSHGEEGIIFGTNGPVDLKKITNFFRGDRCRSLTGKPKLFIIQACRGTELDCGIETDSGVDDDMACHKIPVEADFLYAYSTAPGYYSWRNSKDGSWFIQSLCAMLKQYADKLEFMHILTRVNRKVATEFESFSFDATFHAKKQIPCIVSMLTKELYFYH
Procedure, shortened: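 In HepaRG liver cells dosed for 48 h at up to 100 uM (eight-point, duplicate), CASP3 expression changes are scored by qRT-PCR. Activity is fitted in both directions with 0.5% DMSO as baseline.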

[13] = read-out: Cytochrome P450 (CYP24A1), CYP24A1 (gene 1591); experiment: LTEA_HepaRG_CYP24A1: Life Technologies and Expression Analysis (LTEA) Assay for Cytochrome P450 (CYP24A1) using HepaRG (AID 2283478)
Procedure, shortened: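 Human liver HepaRG cultures receive each chemical for 48 h across an eight-point half-log series topping at 100 uM in 0.5% DMSO. Induction or suppression of CYP24A1 mRNA is scored relative to vehicle after housekeeping-gene normalization.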

[14] = read-out: Cytochrome P450 (CYP1A2), CYP1A2 (gene 1544); experiment: LTEA_HepaRG_CYP1A2: Life Technologies and Expression Analysis (LTEA) Assay for Cytochrome P450 (CYP1A2) using HepaRG (AID 2283479)
Procedure, shortened: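 Assesses CYP1A2 mRNA in human HepaRG liver cells after 48 h chemical exposure at up to 100 uM. Values come from qRT-PCR with bidirectional curve fitting relative to DMSO.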

[15] = read-out: cysteine-aspartic acid protease (CASP8), CASP8 (gene 841); experiment: LTEA_HepaRG_CASP8: Life Technologies and Expression Analysis (LTEA) Assay for cysteine-aspartic acid protease (CASP8) using HepaRG (AID 2283480)
Procedure, shortened: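 HepaRG, 48 h exposure, duplicate wells; 8 conc, half-log from 100 uM, 0.5% DMSO. Serum-free induction medium. CASP8 mRNA by TaqMan qRT-PCR, norm. ACTB/GAPDH/POLR2A; gain/loss fitted vs DMSO.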

[16] = read-out: Apolipoprotein A-V (APOA5) gene, APOA5 (gene 116519); experiment: LTEA_HepaRG_APOA5: Life Technologies and Expression Analysis (LTEA) Assay for Apolipoprotein A-V (APOA5) gene using HepaRG (AID 2283474)
Procedure, shortened: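 Human liver HepaRG cells are treated 48 h with test chemicals (100 uM top, half-log dilutions, 0.5% DMSO). APOA5 mRNA induction or loss is measured by qRT-PCR relative to vehicle.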

[17] = read-out: Bcl-2 (BAX) gene, BAX (gene 581); experiment: LTEA_HepaRG_BAX: Life Technologies and Expression Analysis (LTEA) Assay for Bcl-2 (BAX) gene using HepaRG (AID 2283470)
Procedure, shortened: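 HepaRG (human liver), 48 h exposure, duplicate wells. 8-pt curve, half-log from 100 uM, 0.5% DMSO. BAX transcript by TaqMan qRT-PCR; ACTB/GAPDH/POLR2A normalization; gain or loss vs DMSO baseline.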

Measured: AC50

Chain of Apoptosis regulator Bcl-2 (Homo sapiens) (P10415 whole entry, looked up): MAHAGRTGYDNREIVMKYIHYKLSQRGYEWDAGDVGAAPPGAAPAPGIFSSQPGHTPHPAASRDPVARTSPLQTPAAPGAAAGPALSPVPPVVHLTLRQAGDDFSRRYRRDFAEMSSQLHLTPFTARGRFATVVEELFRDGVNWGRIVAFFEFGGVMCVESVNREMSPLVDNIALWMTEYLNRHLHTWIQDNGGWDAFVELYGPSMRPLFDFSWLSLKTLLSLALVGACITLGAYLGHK
Chain of Broad substrate specificity ATP-binding cassette transporter ABCG2 (Homo sapiens) (Q9UNQ0 whole entry, looked up): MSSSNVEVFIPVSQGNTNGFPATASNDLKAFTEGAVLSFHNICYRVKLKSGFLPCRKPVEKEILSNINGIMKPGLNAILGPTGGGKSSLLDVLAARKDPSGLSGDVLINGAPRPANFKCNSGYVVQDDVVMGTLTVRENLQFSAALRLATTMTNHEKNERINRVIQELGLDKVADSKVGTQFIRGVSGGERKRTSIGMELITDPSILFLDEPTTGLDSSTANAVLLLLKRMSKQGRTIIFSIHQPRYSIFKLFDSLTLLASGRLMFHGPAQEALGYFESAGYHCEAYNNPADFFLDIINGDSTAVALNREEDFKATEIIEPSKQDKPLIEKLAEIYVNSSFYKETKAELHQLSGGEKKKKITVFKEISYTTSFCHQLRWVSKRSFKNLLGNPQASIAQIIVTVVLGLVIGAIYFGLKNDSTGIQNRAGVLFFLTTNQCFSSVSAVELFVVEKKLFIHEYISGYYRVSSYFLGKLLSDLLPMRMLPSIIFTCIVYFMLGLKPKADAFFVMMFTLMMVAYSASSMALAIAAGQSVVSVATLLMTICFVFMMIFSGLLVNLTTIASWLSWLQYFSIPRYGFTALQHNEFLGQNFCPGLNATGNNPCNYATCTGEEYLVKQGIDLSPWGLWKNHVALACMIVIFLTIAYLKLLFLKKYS

CCCCC(CC)COC(=O)CC(C(=O)OCC(CC)CCCC)S(=O)(=O)O (stereo unspecified)
inactive: [1] | [2] | [4] | [7] | [10] | BCL2L11 (gene 10018) | [11] | [13]
active: [3] 89.2 µM | [5] 90.7 µM | [6] 79.9 µM | [8] 80.7 µM | [9] 81.6 µM | [12] 50 µM | Caspase-3 (Homo sapiens) 81 µM | [14] 15.8 µM | [15] 81.6 µM

COc1ccc(S(=O)(=O)N2C(=O)[C@@](c3ccccc3OC)(N3C[C@H](O)C[C@H]3C(=O)N(C)C)c3cc(Cl)ccc32)c(OC)c1
active: [1] 50 µM | [2] 14.9 µM | [3] 31.4 µM | [4] 11.7 µM | [5] 90.5 µM | [6] 17.6 µM | [7] 29.5 µM | [9] 12.1 µM | [10] 29.4 µM | BCL2L11 (gene 10018) 63.4 µM | [16] 38.5 µM | [11] 50 µM | Caspase-3 (Homo sapiens) 12.2 µM | [14] 22.2 µM
inactive: [8] | [12] | [13] | [15]

Oc1ccc2c(c1)OC[C@@H](N1CCC(O)(c3ccc(F)cc3)CC1)[C@H]2O
not listed: [5]
inactive: all other assays above

Cc1cccc(Nc2cc(Cl)nc(SCC(=O)O)n2)c1C
active: [3] 82.3 µM | [6] 10.9 µM
not listed: [12] | [17]
inactive: all other assays above

Cc1oc(-c2ccccc2)nc1CCOc1cccc2c1ccn2CCC(=O)O
inactive: [1] | [3] | [8] | [9] | Caspase-3 (Homo sapiens) | [13] | [14]
active: [2] 93.7 µM | [4] 40.2 µM | [5] 38.7 µM | [6] 0.106 µM | [7] 63 µM | [10] 80.8 µM | BCL2L11 (gene 10018) 14.1 µM | [11] 86.3 µM | [15] 50 µM

O=C(OCCCCCOC(=O)c1ccccc1)c1ccccc1
inactive: [6] | [13]
active: [1] 12.7 µM | [2] 0.572 µM | [4] 0.773 µM | [5] 50 µM | [7] 1.46 µM | [8] 1.95 µM | [17] 1.78 µM | [9] 1.57 µM | [10] 0.77 µM | BCL2L11 (gene 10018) 2.45 µM | [11] 1.67 µM | [12] 2.7 µM | Caspase-3 (Homo sapiens) 0.627 µM | [14] 1.58 µM | [15] 0.942 µM

CCCCN(CCCC)CCCC
not listed: [12] | [17]
inactive: all other assays above

CC(CO)OC(C)CO (stereo unspecified) (tested in a mixture with another compound)
not listed: [5] | [12] | [16]
inactive: all other assays above

CNC(=O)[C@H]1O[C@@H](n2cnc3c(NCc4cc(Cl)ccc4OCc4cc(C)no4)ncnc32)[C@H](O)[C@@H]1N
not listed: [5] | [12] | [17]
inactive: all other assays above

O=C(O)Cc1ccccc1Nc1c(Cl)cccc1Cl
active: [3] 13 µM | [10] 19.7 µM | [14] 2.69 µM
not listed: [12] | [16] | [17]
inactive: all other assays above

C[Si]1(C)O[Si](C)(C)O[Si](C)(C)O[Si](C)(C)O1
not listed: [5] | [12] | [16] | [17]
inactive: all other assays above

O=C(N[C@@H](Cc1ccccc1)[C@@H](O)C(=O)N1C[C@@H](O)[C@@H](O)C1)c1cc2cc(Cl)ccc2[nH]1
active: [4] 50 µM | [14] 74.1 µM
not listed: [5] | [12] | [17]
inactive: all other assays above

CC=Cc1ccc(O)c(OC)c1
not listed: [5]
inactive: all other assays above

CCNc1cccc(C)c1
not listed: [16] | [17]
inactive: all other assays above

Cc1ccc(Cl)cc1
not listed: [16] | [17]
inactive: all other assays above
